Measurements from PubChem BioAssay AID624137 (Broad Institute, 2012).
Screen size: about 31,000 compounds; about 360 (1.2%) were called active. The rule behind the calls is not given here. The full list was thinned out, with actives kept by preference.

molecular target: DNA-binding protein inhibitor ID-4 (Homo sapiens) (UniProt P47928); test: PubChem AID 624137; conditions: small molecule microarray, Flag-ID4 binding, fluorescence F/B;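 note: a binder raises fluorescence above local background on the spot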
Sequence (P47928 whole entry, looked up): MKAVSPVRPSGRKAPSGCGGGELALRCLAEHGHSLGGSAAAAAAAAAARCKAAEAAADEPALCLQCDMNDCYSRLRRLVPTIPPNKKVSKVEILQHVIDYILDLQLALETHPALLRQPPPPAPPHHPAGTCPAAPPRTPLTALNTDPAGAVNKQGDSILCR

Which outcome does the source give for C[C@H](CO)N1C[C@H](C)[C@@H](CN(C)Cc2ccccn2)Oc2ncc(C3=CCCC3)cc2C1=O here?
The outcome was “inactive”.

Which outcome does the source give for C[C@H]1CN([C@@H](C)CO)C(=O)c2cc(-c3ccc(C#N)cc3)cnc2O[C@@H]1CN(C)Cc1ccncc1 here?
Its outcome is “active”.

C[C@H](CO)N1C[C@H](C)[C@@H](CN(C)C)Oc2ncc(-c3cccc(F)c3)cc2C1=O was tested. Which outcome did it give?
The outcome was “inactive”.

For COc1ccc(CNC(=O)C[C@@H]2C=C[C@@H](NC(=O)c3ccc4c(c3)OCO4)[C@@H](CO)O2)cc1, which outcome is on record?
Its outcome is “inactive”.

How did the outcome turn out when CCC(=O)N(C)C[C@@H]1Oc2ncc(C#Cc3ccccc3)cc2C(=O)N([C@@H](C)CO)C[C@H]1C was run?
The outcome was “inactive”.

CC(C)NC(=O)N(C)C[C@@H]1Oc2c(cccc2N(C)C)C(=O)N([C@@H](C)CO)C[C@H]1C was tested. Which outcome did it give?
The outcome was “active”.

Which outcome does the source give for COCC#Cc1ccc2c(c1)O[C@H](CN(C)CC1CC1)[C@H](C)CN([C@H](C)CO)S2(=O)=O here?
The outcome was “inactive”.

C[C@@H]1CN([C@@H](C)CO)S(=O)(=O)c2ccc(-c3cccc(C#N)c3)cc2O[C@@H]1CN(C)Cc1cccc(F)c1 was tested. Which outcome did it give?
Its outcome is “inactive”.

How did the outcome turn out when O=C(c1cccc(S(=O)(=O)N2CCOCC2)c1)N(Cc1ccccc1)c1ccccn1 was run?
Its outcome is “inactive”.

How did the outcome turn out when CC(C)C#Cc1cnc2c(c1)C(=O)N([C@H](C)CO)C[C@@H](C)[C@H](CN(C)Cc1ccccc1)O2 was run?
Its outcome is “inactive”.

With COCC(=O)N[C@H]1C=C[C@H](CC(=O)N2CCCCC2)O[C@H]1CO as the molecule, how does the outcome read?
The outcome was “inactive”.

For CC(C)CC#Cc1cnc2c(c1)C(=O)N([C@@H](C)CO)C[C@H](C)[C@@H](CN(C)C(=O)c1ccc(F)cc1)O2, which outcome is on record?
The outcome was “inactive”.

How did the outcome turn out when COC(=O)c1ccccc1NC(=O)CN(c1ccc2c(c1)OCCO2)S(C)(=O)=O was run?
Its outcome is “inactive”.

How did the outcome turn out when O=[N+]([O-])c1ccccc1/C=C/CN1CCC(O)CC1 was run?
The outcome was “active”.

With O=C(C[C@H]1CC[C@@H](NC(=O)Nc2cc(F)ccc2F)[C@@H](CO)O1)NCc1ccncn1 as the molecule, how does the outcome read?
Its outcome is “inactive”.

With C[C@H]1CN([C@@H](C)CO)C(=O)c2ccccc2-c2ccccc2CO[C@@H]1CN(C)C(=O)CCN(C)C as the molecule, how does the outcome read?
The outcome was “inactive”.

With O=C(CN1C(=O)c2ccccc2S1(=O)=O)Nc1ccc(F)c(F)c1 as the molecule, how does the outcome read?
The outcome was “inactive”.

For O=C(C[C@H]1C=C[C@@H](NC(=O)CC2CC2)[C@H](CO)O1)NCc1ccc(-c2ccccc2)cc1, which outcome is on record?
The outcome was “inactive”.

With O=C(C[C@H]1CC[C@H](NS(=O)(=O)c2ccccc2)[C@H](CO)O1)NCc1ccncn1 as the molecule, how does the outcome read?
The outcome was “inactive”.

Which outcome does the source give for C[C@H](CO)N1C[C@H](C)[C@H](CN(C)C)Oc2ncc(-c3ccncc3)cc2C1=O here?
The outcome was “inactive”.

How did the outcome turn out when O=C(C[C@@H]1C=C[C@@H](NC(=O)C2CCC2)[C@H](CO)O1)NCC1CC1 was run?
The outcome was “inactive”.

CC(C)NC(=O)N(C)C[C@@H]1Oc2c(cccc2N(C)C)C(=O)N([C@H](C)CO)C[C@@H]1C was tested. Which outcome did it give?
Its outcome is “inactive”.

For O=C(C[C@@H]1CC[C@H](NC(=O)C2CC2)[C@H](CO)O1)NCc1ccccc1Cl, which outcome is on record?
The outcome was “inactive”.

Which outcome does the source give for COCC(=O)Nc1ccc2c(c1)[C@H]1C[C@H](CC(=O)NCc3cccnc3)O[C@H](CO)[C@H]1O2 here?
The outcome was “inactive”.

With COc1ccc(CN(C)C[C@@H]2Oc3ccc(NC(=O)Nc4ccc5c(c4)OCO5)cc3CC(=O)N([C@H](C)CO)C[C@H]2C)cc1 as the molecule, how does the outcome read?
The outcome was “active”.

How did the outcome turn out when CN(C)c1ccc(NC(=O)CN(C)S(=O)(=O)c2ccc(Br)cc2)cc1 was run?
Its outcome is “inactive”.

For CN(C)C(=O)C[C@H]1C[C@@H]2c3cc(NC(=O)CC4CC4)ccc3O[C@@H]2[C@@H](CO)O1, which outcome is on record?
Its outcome is “inactive”.

Which outcome does the source give for C[C@@H]1CN([C@@H](C)CO)C(=O)c2cc(NS(C)(=O)=O)ccc2O[C@@H](C)CCCCO[C@@H]1CN(C)C(=O)c1ccccc1 here?
Its outcome is “active”.

Which outcome does the source give for C[C@H]1CN([C@@H](C)CO)S(=O)(=O)c2ccc(-c3cccc(F)c3)cc2O[C@@H]1CN(C)C here?
Its outcome is “inactive”.

For CO[C@@H]1CN(C)C(=O)c2ccc(NC(=O)C3CC3)cc2OC[C@@H](C)N(CC2CCOCC2)C[C@H]1C, which outcome is on record?
Its outcome is “inactive”.

With CCC1=NN(C(=O)C(C)C)C(O)(c2ccc(Br)cc2)C1 (stereo unspecified) as the molecule, how does the outcome read?
Its outcome is “inactive”.

For O=C(C[C@H]1C=C[C@@H](NC(=O)Nc2cc(F)ccc2F)[C@H](CO)O1)NCCCN1CCOCC1, which outcome is on record?
Its outcome is “inactive”.

CCn1c(SCC(=O)Nc2cc(Cl)c(Cl)cc2Cl)nnc1-c1ccccc1Cl was tested. Which outcome did it give?
The outcome was “inactive”.

For CC(=O)N[C@@H]1C=C[C@H](CC(=O)NCC2CCCCC2)O[C@H]1CO, which outcome is on record?
Its outcome is “inactive”.

With CCCN(C)C[C@@H]1Oc2cc(C#CC3CCCCC3)ccc2S(=O)(=O)N([C@@H](C)CO)C[C@@H]1C as the molecule, how does the outcome read?
Its outcome is “inactive”.

Which outcome does the source give for O=C(C[C@@H]1C=C[C@H](NC(=O)Nc2ccccc2F)[C@H](CO)O1)NCc1ccc(F)cc1 here?
The outcome was “inactive”.

CN1CCN(CC(=O)Nc2sc3c(c2C#N)CCC(C(C)(C)C)C3)CC1 (stereo unspecified) was tested. Which outcome did it give?
The outcome was “inactive”.

With C[C@@H]1CN([C@@H](C)CO)C(=O)Cc2cc(NC(=O)CCC(F)(F)F)ccc2O[C@@H]1CN(C)C(=O)Nc1cccc2ccccc12 as the molecule, how does the outcome read?
The outcome was “inactive”.

How did the outcome turn out when CCCN(C)C[C@H]1Oc2ncc(C#CC3CCCCC3)cc2C(=O)N([C@H](C)CO)C[C@@H]1C was run?
Its outcome is “inactive”.

How did the outcome turn out when C[C@H](CO)N1C[C@H](C)[C@H](CN(C)C(=O)C2CCCCC2)Oc2ncc(C#CC3CC3)cc2C1=O was run?
The outcome was “inactive”.

Which outcome does the source give for Cc1cc2oc(C(=O)Nc3sc4c(c3C(=O)NCc3ccco3)CCC4)c(C)c2cc1C here?
Its outcome is “active”.

For CO[C@@H](CN(C)S(=O)(=O)c1ccc(F)cc1)[C@H](C)CN(C(=O)Nc1ccccc1F)[C@@H](C)CO, which outcome is on record?
The outcome was “inactive”.

How did the outcome turn out when COc1ccccc1-c1cnc2c(c1)C(=O)N([C@H](C)CO)C[C@H](C)[C@H](CN(C)Cc1cccnc1)O2 was run?
The outcome was “inactive”.

For CCCN(C)C[C@H]1Oc2cc(-c3ccc(C)cc3)ccc2S(=O)(=O)N([C@H](C)CO)C[C@H]1C, which outcome is on record?
Its outcome is “inactive”.

Which outcome does the source give for C[C@H]1CN([C@@H](C)CO)C(=O)c2cc(Br)cnc2O[C@H]1CN(C)CC1CCCC1 here?
The outcome was “inactive”.

Which outcome does the source give for O=C(C[C@@H]1C[C@@H]2c3cc(NS(=O)(=O)c4ccc(F)cc4)ccc3O[C@@H]2[C@@H](CO)O1)N1CCOCC1 here?
The outcome was “inactive”.

Which outcome does the source give for CCCC#Cc1ccc2c(c1)O[C@@H](CN(C)S(=O)(=O)c1cccc(OC)c1)[C@H](C)CN([C@@H](C)CO)S2(=O)=O here?
The outcome was “inactive”.

Which outcome does the source give for CC(C)CC#Cc1cnc2c(c1)C(=O)N([C@H](C)CO)C[C@H](C)[C@@H](CN(C)Cc1ccccc1)O2 here?
The outcome was “inactive”.

Which outcome does the source give for CNC[C@H]1Oc2ncc(-c3ccccc3F)cc2C(=O)N([C@H](C)CO)C[C@H]1C here?
Its outcome is “inactive”.

For CN(C)C(=O)C[C@H]1CC[C@@H](NC(=O)C2CC2)[C@@H](CO)O1, which outcome is on record?
Its outcome is “inactive”.

CCNC(=O)C[C@@H]1CC[C@H](NC(=O)C2CCC2)[C@@H](CO)O1 was tested. Which outcome did it give?
Its outcome is “inactive”.

Which outcome does the source give for COc1ccccc1S(=O)(=O)N[C@@H]1C=C[C@H](CC(=O)N2CCOCC2)O[C@@H]1CO here?
Its outcome is “inactive”.

How did the outcome turn out when COc1cccc(S(=O)(=O)N[C@H]2C=C[C@H](CC(=O)NC3Cc4ccccc4C3)O[C@@H]2CO)c1 was run?
The outcome was “inactive”.

CCCN(C)C[C@@H]1Oc2cc(-c3ccc(C)cc3)ccc2S(=O)(=O)N([C@@H](C)CO)C[C@H]1C was tested. Which outcome did it give?
Its outcome is “inactive”.

Which outcome does the source give for C[C@@H]1CN([C@@H](C)CO)C(=O)Cc2cc(NC(=O)Cc3cn(C)c4ccccc34)ccc2O[C@H]1CN(C)C(=O)NC1CCCCC1 here?
Its outcome is “inactive”.

With Cc1ccc(-c2cnc3c(c2)C(=O)N([C@H](C)CO)C[C@@H](C)[C@@H](CN(C)C(=O)CN(C)C)O3)cc1 as the molecule, how does the outcome read?
The outcome was “inactive”.

With C[C@H](CO)N1C[C@H](C)[C@@H](CN(C)Cc2cccnc2)Oc2ncc(/C=C/c3ccccc3)cc2C1=O as the molecule, how does the outcome read?
The outcome was “inactive”.

For CC(C)C#Cc1cnc2c(c1)C(=O)N([C@@H](C)CO)C[C@@H](C)[C@@H](CN(C)C(=O)c1cccc(F)c1)O2, which outcome is on record?
The outcome was “inactive”.

For CC(=O)N(C)C[C@@H]1Oc2ncc(C#CCc3ccccc3)cc2C(=O)N([C@H](C)CO)C[C@H]1C, which outcome is on record?
Its outcome is “inactive”.

Which outcome does the source give for C[C@H](CO)N1C[C@H](C)[C@H](CN(C)C)Oc2cc(C#CC3CC3)ccc2S1(=O)=O here?
Its outcome is “inactive”.

How did the outcome turn out when CC(C)NC(=O)N(C)C[C@H]1Oc2ncc(C#CC3CC3)cc2C(=O)N([C@H](C)CO)C[C@@H]1C was run?
Its outcome is “inactive”.

For C/C=C/c1cnc2c(c1)C(=O)N([C@@H](C)CO)C[C@@H](C)[C@@H](CN(C)S(=O)(=O)c1ccccc1F)O2, which outcome is on record?
Its outcome is “inactive”.

How did the outcome turn out when CC(=O)Nc1sccc1C(=O)NCc1ccco1 was run?
The outcome was “inactive”.

O=C(C[C@@H]1CC[C@@H](NS(=O)(=O)c2ccc(F)cc2)[C@H](CO)O1)NCc1ccc(Cl)c(Cl)c1 was tested. Which outcome did it give?
Its outcome is “inactive”.

How did the outcome turn out when C[C@H](CO)N1C[C@H](C)[C@H](CN(C)C(=O)Nc2ccc(F)cc2)Oc2ccc(NC(=O)Cc3cn(C)c4ccccc34)cc2CC1=O was run?
Its outcome is “active”.

C[C@@H]1CCCCO[C@@H](CN(C)C(=O)c2ccccc2)[C@H](C)CN([C@@H](C)CO)C(=O)c2cc(NS(C)(=O)=O)ccc2O1 was tested. Which outcome did it give?
The outcome was “inactive”.

With COc1cc(S(=O)(=O)NCCN2CCOCC2)ccc1Br as the molecule, how does the outcome read?
Its outcome is “inactive”.

How did the outcome turn out when C[C@H](O)C#Cc1cnc2c(c1)C(=O)N([C@H](C)CO)C[C@@H](C)[C@H](CN(C)CC1CCCCC1)O2 was run?
The outcome was “inactive”.

Which outcome does the source give for COc1cc(NC(=O)COc2ccccc2Br)c(OC)cc1Cl here?
Its outcome is “inactive”.

C[C@@H]1CN([C@@H](C)CO)S(=O)(=O)c2ccc(C#CCN(C)C)cc2O[C@@H]1CN(C)CC1CC1 was tested. Which outcome did it give?
Its outcome is “inactive”.

Which outcome does the source give for C[C@H](CO)N1C[C@H](C)[C@H](CN(C)C(=O)C2CC2)OCc2ccccc2-c2ccccc2C1=O here?
The outcome was “inactive”.

CCCN(C)C[C@@H]1Oc2ncc(C#CC3CC3)cc2C(=O)N([C@H](C)CO)C[C@H]1C was tested. Which outcome did it give?
The outcome was “inactive”.

Which outcome does the source give for CO[C@@H](CN(C)C(=O)c1cnccn1)[C@@H](C)CN([C@@H](C)CO)S(=O)(=O)c1ccc(F)cc1 here?
Its outcome is “inactive”.

C[C@H]1CN([C@@H](C)CO)C(=O)c2cc(C#Cc3ccccc3F)cnc2O[C@H]1CN(C)C was tested. Which outcome did it give?
Its outcome is “inactive”.

Which outcome does the source give for O=C(Cc1ccccc1)N[C@H]1C=C[C@H](CC(=O)N2CCCCC2)O[C@@H]1CO here?
Its outcome is “inactive”.

How did the outcome turn out when CN(C)C(=O)C[C@H]1C=C[C@@H](NC(=O)C2CCC2)[C@@H](CO)O1 was run?
The outcome was “inactive”.
